These results are taken from PubChem BioAssay.

Experiment [1] can be described thus: reducers of endogenous Her2 protein level, primary screen, SKBR3 breast tumor cells, AlphaScreen, ATP viability (AID 461).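 For Her2 level: lower value means less Her2 protein in the cells.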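 For viability: percent of carrier control wells set as 100% viability.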 The following applies: 18-24 h, measured here: SKBR3 viability, ATP luminescence, at 10 µM. On the technique in general: Alpha assays give light when donor and acceptor beads are brought close together.
For experiment [2], the target named is Receptor tyrosine-protein kinase erbB-2 (Homo sapiens) (UniProt P04626). Described as above. The following applies: 18-24 h, at 10 µM, stronger effect = lower value.
Chain of Receptor tyrosine-protein kinase erbB-2 (Homo sapiens) (P04626 whole entry, looked up): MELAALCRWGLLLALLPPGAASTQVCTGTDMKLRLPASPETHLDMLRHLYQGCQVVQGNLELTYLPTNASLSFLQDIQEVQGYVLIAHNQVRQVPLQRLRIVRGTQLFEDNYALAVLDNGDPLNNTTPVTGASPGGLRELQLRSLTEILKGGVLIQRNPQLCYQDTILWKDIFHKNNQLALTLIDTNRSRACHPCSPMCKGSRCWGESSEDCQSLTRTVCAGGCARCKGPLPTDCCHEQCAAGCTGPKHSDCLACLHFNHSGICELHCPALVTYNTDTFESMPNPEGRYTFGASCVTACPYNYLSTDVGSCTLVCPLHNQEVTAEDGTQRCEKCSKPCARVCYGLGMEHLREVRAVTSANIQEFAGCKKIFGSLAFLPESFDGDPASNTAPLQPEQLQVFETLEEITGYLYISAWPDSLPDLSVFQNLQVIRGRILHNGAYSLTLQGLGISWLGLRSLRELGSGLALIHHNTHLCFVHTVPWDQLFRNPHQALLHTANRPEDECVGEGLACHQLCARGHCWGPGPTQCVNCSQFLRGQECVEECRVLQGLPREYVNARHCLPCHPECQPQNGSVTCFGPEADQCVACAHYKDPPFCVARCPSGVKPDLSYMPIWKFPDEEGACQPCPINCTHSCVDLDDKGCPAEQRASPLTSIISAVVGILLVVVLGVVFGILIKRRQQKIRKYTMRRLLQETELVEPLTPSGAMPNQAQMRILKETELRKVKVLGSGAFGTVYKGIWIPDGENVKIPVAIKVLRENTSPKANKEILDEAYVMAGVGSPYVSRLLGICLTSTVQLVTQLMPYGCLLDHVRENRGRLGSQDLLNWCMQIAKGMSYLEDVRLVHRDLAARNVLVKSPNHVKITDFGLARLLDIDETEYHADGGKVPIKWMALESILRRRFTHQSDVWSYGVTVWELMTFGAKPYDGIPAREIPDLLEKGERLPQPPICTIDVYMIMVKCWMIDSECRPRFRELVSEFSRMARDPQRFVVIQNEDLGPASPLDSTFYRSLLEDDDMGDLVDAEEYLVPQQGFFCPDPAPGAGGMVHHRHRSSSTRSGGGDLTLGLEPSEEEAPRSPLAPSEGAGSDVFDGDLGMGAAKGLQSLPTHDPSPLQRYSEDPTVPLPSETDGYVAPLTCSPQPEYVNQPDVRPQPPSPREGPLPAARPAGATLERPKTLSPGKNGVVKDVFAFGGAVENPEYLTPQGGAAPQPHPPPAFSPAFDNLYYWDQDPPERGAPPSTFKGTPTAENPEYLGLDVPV
Experiment [3] can be described thus: SK-BR-3 cell growth inhibitors, pilot screen, 24 h, human (AID 572;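 active = viability at or below 10% of carrier control in both of two separate runs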;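 note: compound exposure lasted between 18 and 24 h rather than exactly 24 h; 100% = carrier-treated control wells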). The following applies: SK-BR-3 viability, CellTiter-Glo luminescence, at 10 µM, stronger effect = lower value. On the technique in general: Cellular ATP, detected with luciferase, serves as a proxy for viable cell number.
Experiment [4] can be described thus: HUVEC growth inhibition – cell-based, human, primary screen (AID 575;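 active = viability at or below 30% in both replicate assays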;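 note: 100% = median of untreated cell wells with 0.1% DMSO on each plate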). The following applies: HUVEC proliferation, CellTiter-Glo luminescence, 72 h; at 10 µM; stronger effect = lower value.
The nature of experiment [5]: growth inhibitors of H69AR lung tumor, primary screen, human, duplicate replicates (AID 580;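 active = viability at or under a set limit in both replicates, limit being median viability minus 3 SD, cut at about 48% in these data, passing the limit was not always enough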;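 note: 100% = mean luminescence of untreated wells and 0% = no signal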). The following applies: H69AR lung tumor cells viability, ATP luminescence, 72 h; at 10 µM; stronger effect = lower value.
Experiment [6] in a line: reversal of MRP1-mediated doxorubicin resistance, pilot screen, H69AR cells, doxorubicin co-treatment (AID 601;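 active = viability loss from added drug above about 55%, and viability with drug at most 40%, in both replicates, limit read from the data, passing the limit was not always enough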). The following applies: CellTiter-Glo, 72 h, at 10 µM; for differential viability (reversal): stronger effect = higher value.
A short description of experiment [7]: 384-well plate pilot, post-Golgi transport modulator project, inhibition of yeast transport mutant growth (AID 636; in the data active = inhibition above about 31%). The following applies: absorbance 615 nm, about 18 h, stronger effect = higher value.
Experiment [8] can be described thus: growth suppression of yeast trafficking mutant, preliminary HTS, modulators of trafficking downstream of Golgi apparatus project, 1536-format plate, OD 615 nm (AID 637; in the data active = inhibition above about 30%). The following applies: yeast transport mutant growth, absorbance 615 nm, 18 h; stronger effect = higher value.
Experiment [9] in a line: OD615 S. cerevisiae growth inhibition, permissive medium, pilot counter-assay, permissive growth control for S. cerevisiae lifespan shortening project (AID 705;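 active = growth inhibition above 25% in both replicates, a cutoff set 3 SD above the mean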). The following applies: OD615, 24 h, at 10 µM, stronger effect = higher value.
A short description of experiment [10]: Restrictive medium S. cerevisiae growth inhibition, OD615, pilot screen of yeast lifespan reduction project, restrictive growth control (AID 706;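 active = growth inhibition above a set limit, 3 SD over mean compound inhibition, in both replicates, cut at about 43% in these data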;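 note: modified DeaD lifespan yeast strain shifted to restrictive glucose medium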). The following applies: OD615, 48 h, at 10 µM, stronger effect = higher value.
The nature of experiment [11]: viability gain of MRP-1-high H69AR cells under doxorubicin, pilot screen, MRP-1 activator project, CellTiter-Glo, duplicate (AID 807;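 active = viability increase at or above a cutoff of the median across tested compounds plus 3 SD, cut at about 8.5% in these data, passing the limit was not always enough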;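 note: compound pretreatment 18-22 h then 72 h combined with doxorubicin; 0% = doxorubicin alone and 100% = vehicle without doxorubicin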). The following applies: H69AR viability with doxorubicin, CellTiter-Glo luminescence; at 10 µM; stronger effect = higher value.
A short description of experiment [12]: growth suppression of beta-catenin knockout HCT116, pilot screen, human colon tumor cells (AID 823;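 active = cell viability at or below a set limit in both duplicate runs, the limit being the all-compound median minus 4 SD, cut at about 23% in these data, passing the limit was not always enough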;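 note: 0% = wells killed by 20 µM Hyamine and 100% = untreated DMSO cell wells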). The following applies: CellTiter-Glo, 60 h, at 10 µM, stronger effect = lower value.
The nature of experiment [13]: growth suppression of PTEN-deleted HCT116, pilot screen, cell-based, HCT116 clonal line, CellTiter-Glo (AID 824;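 active = viability at or below 27.92% in each of two runs, the all-compound median minus 4 SD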;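 note: 0% = 20 µM Hyamine control and 100% = vehicle cell control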). The following applies: 60 h, at 10 µM, stronger effect = lower value.
A short description of experiment [14]: inhibitors of the yeast RAM network, pilot screen, dse1pr::URA3 reporter, 5-FOA selection (AID 869;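 active = inhibition over a set limit, the all-compound mean plus 3 SD, in both replicate runs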;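 note: 0% = DMSO wells with no growth and 100% = 10 µM 1-NA-PP1 with full growth; RAM network block rescues cells from 5-FOA so hits raise OD615 growth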). The following applies: S. cerevisiae dse1pr::URA3 5-FOA growth, OD615, 2 d; at 10 µM; stronger effect = higher value; strain carries analog-sensitive mutant Cbk1 kinase.
Experiment [15] in a line: RAM signaling pathway blockade in yeast – S. cerevisiae, Pdr1DBD-CYC8 efflux-inhibited sensitized strain, primary screen (AID 1298;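 active = RAM network inhibition above 8.4% in each of two replicates, 3 SD over the compound average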;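 note: 0% = DMSO untreated cells without growth and 100% = 10 µM 1-NA-PP1 full growth; higher means more yeast growth rescued from 5-FOA killing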). The following applies: S. cerevisiae cbk1-as DSE1-URA3 strain, 5-FOA growth OD615, 2 d; at 50 µM; stronger effect = higher value.
[16] abbreviates: H69AR cells + 2 uM doxorubicin, measured here: viability with 2 uM doxorubicin, stronger effect = lower value.
The mark [17] stands for this setting: H69AR cells, compound alone cytotoxicity.

Records with an inconclusive call do not appear. Active and inactive are the calls of the source.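 Rule for the calls, unless noted: active = Her2 level under about 52% in both replicate screens, with viability over 70% of control (limit read from the data); inconclusive = Her2 under the limit in one screen only, or viability under 70%; inactive = Her2 level above the set limit.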

By viability is commonly meant a read-out of living cells in per cent, often relative to untreated cells. Broadly, the inhibition is the drop in the measured response relative to a control, in per cent. Turning to `Cc1c(C(=O)NC2CC2)oc2ccc(S(=O)(=O)N3CCCCCC3)cc12`, the viability is 81.5% in [1]; 81.5% (inactive) in experiment [3]; 96.8% (inactive) in [4]; 83% (inactive) in experiment [5]; 97.1% in experiment [6] (setting [16]); 83% in [6] (setting [17]). For the same compound, the figures for the viability in [12] and in experiment [13] were 92.9% (inactive) and 90.8% (inactive), respectively. In addition, the Her2 level in [2] was 106% (inactive). In addition, the differential viability (reversal) in experiment [6] (H69AR cells + 2 uM doxorubicin) was -14.2% (inactive). In addition, the inhibition is -0.81% (inactive) in experiment [7], 3.44% (inactive) in [8] and 0.26% (inactive) in experiment [14]. The growth inhibition in experiment [9] is -7.49% (inactive); in [10], 6.7% (inactive). Also, the viability increase in [11] was 3.84% (inactive). In experiment [15], the RAM network inhibition was 4.34% (inactive).
Consider `COC(=O)CCCCCc1ccc(C(C)=O)s1`, for which the viability was 86.5% in experiment [1]; 86.5% (inactive) in experiment [3]; 105% (inactive) in experiment [4]; 100% (inactive) in experiment [5]; 86.5% in experiment [6] (setting [16]); 100% in experiment [6] (setting [17]). In addition, the viability in experiment [12] is 96.7% (inactive); in [13] it was 95% (inactive). In addition, in experiment [2], the Her2 level was 84.5% (inactive). Further, the differential viability (reversal) in [6] (H69AR cells + 2 uM doxorubicin) was 13.6% (inactive). Besides, the values for the inhibition in experiment [7], in experiment [8] and in experiment [14] were -1.33% (inactive), -1.61% (inactive) and 0.02% (inactive), respectively. Moreover, the growth inhibition was -3.98% (inactive) in experiment [9] and -1.53% (inactive) in experiment [10]. For the same compound, the viability increase in [11] was 0.73% (inactive). Besides, the RAM network inhibition in experiment [15] was 3.12% (inactive).
Consider `COc1ccc(C(=O)c2coc3ccc(O)c(CN4CCCCC4)c23)cc1`, for which the viability is 79.5% in experiment [1]; 79.5% (inactive) in experiment [3]; 66% (inactive) in experiment [4]; 75.5% (inactive) in experiment [5]; 75.7% in experiment [6] (setting [16]); 75.5% in [6] (setting [17]). Besides, the figures for the viability in [12] and in experiment [13] were 40.5% (inactive) and 53.3% (inactive), respectively. Further, the Her2 level in experiment [2] was 106% (inactive). In addition, the differential viability (reversal) in experiment [6] (H69AR cells + 2 uM doxorubicin) is -0.2% (inactive). For the same compound, the inhibition in experiment [7] is -3.07% (inactive); in experiment [8], 5.33% (inactive); in experiment [14], 0.725% (inactive). Also, the growth inhibition in [9] is -3.45% (inactive); in experiment [10] it was -4.88% (inactive). In addition, the viability increase in experiment [11] was -4.51% (inactive). For the same compound, the RAM network inhibition in [15] was 6.6% (inactive).
`O=C1CC(c2ccccc2)CC(O)=C1C=NCCN1CCOCC1` (stereo not drawn): the viability in [1] is 96.5%; in experiment [3], 96.5% (inactive); in experiment [4], 85.7% (inactive); in [5] it was 102% (inactive); in experiment [6] (setting [16]) it was 96.2%; in experiment [6] (setting [17]) it was 102%. The viability in experiment [12] is 94.7% (inactive); in experiment [13] it was 93.2% (inactive). The Her2 level in [2] was 85.5% (inactive). For the same compound, the differential viability (reversal) in experiment [6] (H69AR cells + 2 uM doxorubicin) is 5.44% (inactive). Further, the values for the inhibition in experiment [7], in experiment [8] and in [14] were -7.97% (inactive), -1.48% (inactive) and 1.16% (inactive), respectively. Besides, the growth inhibition in [9] was -4.59% (inactive); in experiment [10] it was 9.74% (inactive). The viability increase in experiment [11] was 0.42% (inactive). For the same compound, the RAM network inhibition in experiment [15] is -0.52% (inactive).
With `CCC(C)C(=O)Nc1nc2c(s1)C(=O)CC(C)(C)C2` (stereo not drawn), the viability in experiment [1] was 120%; in experiment [3], 120% (inactive); in [4], 97.1% (inactive); in experiment [5] it was 89.5% (inactive); in experiment [6] (setting [16]), 88.3%; in [6] (setting [17]) it was 89.5%. The viability in experiment [12] is 107% (inactive); in experiment [13], 97.5% (inactive). In experiment [2], the Her2 level was 106% (inactive). Further, in [6] (H69AR cells + 2 uM doxorubicin), the differential viability (reversal) is 1.27% (inactive). For the same compound, the values for the inhibition in experiment [7], in experiment [8] and in experiment [14] were -6.27% (inactive), -0.67% (inactive) and 2.1% (inactive), respectively. In addition, the growth inhibition in experiment [9] is -16.6% (inactive); in experiment [10], -8.86% (inactive). Besides, the viability increase in experiment [11] was 0.25% (inactive). For the same compound, the RAM network inhibition in experiment [15] was 1.9% (inactive).
On to `COc1ccc(C(=O)Oc2c(CN3CCOCC3)cc(Cl)c3cccnc23)cc1OC`, for which the viability in experiment [1] is 93%; in experiment [3], 93% (inactive); in experiment [4], 71.8% (inactive); in experiment [5], 1.58% (active); in experiment [6] (setting [16]), 1.75%; in experiment [6] (setting [17]) it was 1.58%. In addition, the viability in [12] is 9.93% (active); in experiment [13], 5.98% (active). In experiment [2], the Her2 level is 95.5% (inactive). Besides, the differential viability (reversal) in experiment [6] (H69AR cells + 2 uM doxorubicin) was -0.17% (inactive). For the same compound, the inhibition was -5.87% (inactive) in experiment [7], -6.23% (inactive) in experiment [8] and 1.39% (inactive) in experiment [14]. The growth inhibition in experiment [9] was -12.6% (inactive); in experiment [10], -19.1% (inactive). Also, in [11], the viability increase is -8.29% (inactive). In addition, the RAM network inhibition in experiment [15] is 0.26% (inactive).
Consider `CCOC(=O)C(C)(C)Sc1nc2c(cnn2-c2ccc(Cl)cc2)c(=O)[nH]1`, for which the viability is 76% in experiment [1]; 76% (inactive) in experiment [3]; 64.4% (inactive) in experiment [4]; 81.9% (inactive) in experiment [5]; 85.4% in experiment [6] (setting [16]); 81.9% in experiment [6] (setting [17]). The viability was 91.9% (inactive) in [12] and 78.2% (inactive) in experiment [13]. The Her2 level in experiment [2] was 91% (inactive). Besides, the differential viability (reversal) in experiment [6] (H69AR cells + 2 uM doxorubicin) is -3.56% (inactive). Further, the inhibition is -2.05% (inactive) in [7], 2.5% (inactive) in experiment [8] and 1.89% (inactive) in [14]. Besides, the growth inhibition in experiment [9] was -5.47% (inactive); in [10], -0.62% (inactive). Moreover, the viability increase in [11] is -2.17% (inactive). For the same compound, in [15], the RAM network inhibition is 6.14% (inactive).
`O=C(O)c1ccccc1S(=O)(=O)NCC(O)COc1ccc(Br)cc1` (stereo not drawn): the viability is 102% in [1]; 102% (inactive) in [3]; 119% (inactive) in experiment [4]; 99.9% (inactive) in [5]; 93.6% in experiment [6] (setting [16]); 99.9% in [6] (setting [17]). In addition, the figures for the viability in experiment [12] and in [13] were 97.9% (inactive) and 100% (inactive), respectively. Also, the Her2 level in experiment [2] was 84.5% (inactive). The differential viability (reversal) in experiment [6] (H69AR cells + 2 uM doxorubicin) was 6.29% (inactive). The inhibition was -2.47% (inactive) in experiment [7], -1.17% (inactive) in experiment [8] and 1.09% (inactive) in [14]. The growth inhibition in [9] is -17.1% (inactive); in [10], -22.2% (inactive). Besides, the viability increase in experiment [11] is 0.84% (inactive). Further, in experiment [15], the RAM network inhibition was 7.5% (inactive).
Take `CCCN(CCC)C(=O)c1c(C)[nH]c(C(=O)OCC)c1C`: the viability was 98% in experiment [1]; 98% (inactive) in experiment [3]; 106% (inactive) in [4]; 81.4% (inactive) in [5]; 93.8% in experiment [6] (setting [16]); 81.4% in experiment [6] (setting [17]). Besides, the viability in [12] was 92.9% (inactive); in experiment [13] it was 86.7% (inactive). Moreover, in experiment [2], the Her2 level was 110% (inactive). Moreover, the differential viability (reversal) in experiment [6] (H69AR cells + 2 uM doxorubicin) is -12.4% (inactive). Also, the inhibition in experiment [7] was -0.38% (inactive); in experiment [8], -2.33% (inactive); in [14], 2.12% (inactive). In addition, the values for the growth inhibition in experiment [9] and in experiment [10] were 4.14% (inactive) and -3.27% (inactive), respectively. In [11], the viability increase is -3.62% (inactive). The RAM network inhibition in [15] is 1.44% (inactive).
